experiment: small-molecule microarray binders of probe aEGFR, primary screen, biochemical, biotinylated probe, 635/667 nm fluorescence (AID 1097); details: higher = more signal;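 also: probe is a biotinylated anti-EGFR antibody binding compounds printed on slides; score combines fluorescence near 667 nm and signal to noise of each spot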

SMILES | composite z-score
O=C1c2ccccc2[C@](Cc2ccccc2I)(C(=O)O)[C@H](c2ccc(CO)cc2)N1Cc1ccccc1C(F)(F)F | -0.379
C=CCN1C(=O)[C@@]2(O[C@@H](CCO)[C@H]([Si](C)(C)c3ccc(OC)cc3)[C@H]2C)c2cc(NC(C)=O)ccc21 | 0.118
O=C1O[C@@H](c2ccccc2)[C@@H](c2ccccc2)N2[C@@H](c3ccc(O)cc3)[C@]3(C(=O)Nc4ccccc43)[C@@H](C(=O)NC[C@H](O)c3ccccc3)[C@H]12 | -0.112
C=C(CCCC)C(=O)CC[C@@H](OC(=O)c1ccccc1-c1ccccc1C(=O)O)c1ccc(CO)o1 | 0.0068
COCCOC(=O)N1C(=O)[C@@]2(c3cc(C#CCCO)ccc31)[C@H](c1ccc(O)cc1)N1[C@H](c3ccccc3)[C@H](c3ccccc3)OC(=O)[C@H]1[C@@H]2C(=O)N1CCCCCCC1 | 0.335
O=C(NCC(O)CO)[C@]1(CCS(=O)(=O)c2ccccc2)N=C(c2ccc(OCCCO)cc2)O[C@@H]1c1ccccc1 (stereo not given in full) | -0.0913
CC(C)NC(=O)[C@@H]1c2ccccc2C(=O)N(C2CCCCC2)[C@H]1c1ccc(CO)cc1 | 0.262
CCOC(=O)C=Cc1cccc(OC)c1O | -0.209
NC(=O)NCC#Cc1ccc2c(c1)[C@]1(C(=O)N2)[C@H](C(=O)NC[C@H](O)c2ccccc2)[C@H]2C(=O)O[C@H](c3ccccc3)[C@H](c3ccccc3)N2[C@@H]1c1ccccc1OCCO | -0.167
CN1C(=O)C2C(C1=O)C1C=C(c3ccc(CO)cc3)C2C(C2CC2)N1Cc1cc2c(cc1Br)OCO2 (stereo not given) | 0.035

From PubChem BioAssay
